Structures can show the parent of a compound that is named as a salt.
These compounds were tested on Neuro-2a (assay: neurite formation score, plate-normalized to DMSO control mean 5.04 (score (0-8 scale)); higher = more or longer neurites). Conditions: 0.1 µM.
Description: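 Neuro-2a mouse neuroblastoma cells in PLL-coated 96-well plates were pre-treated for 1 h in DMEM(+) with each kinase inhibitor at 0.1 µM, then switched to serum-free DMEM(-) with inhibitor to induce neurite outgrowth and fixed about 2-3 h later. Three blinded observers scored neurite formation from 0 (no neurites) to 8 (long neurites on almost all cells).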

Compared with `O=C(NCc1ccccc1)c1csc(Nc2ccncn2)n1` [Thiazovivin], `N#C/C(=C\c1ccc(O)c(O)c1)C(=O)NCc1ccccc1` is lower in neurite formation score: 4.88 for the first, 4.58 for the second.

Compared with `CN(C)C1CCN(C(=O)c2ccc(NC(=O)Nc3ccc(-c4nc(N5CCOCC5)nc(N5CCOCC5)n4)cc3)cc2)CC1`, `CNC(=O)Nc1ccc(-c2nc(N3CC4CCC(C3)O4)c3cnn(C4CCC5(CC4)OCCO5)c3n2)cc1` is higher in neurite formation score: 3.09 for the first, 4.75 for the second.

First: CCOc1cc2ncc(C#N)c(Nc3ccc(OCc4ccccn4)c(Cl)c3)c2cc1NC(=O)/C=C/CN(C)C [Neratinib (HKI-272)]
Second: CCCNC(=O)Nc1ccc(Oc2ncnc3cc(OC)c(OC)cc23)cc1Cl
The neurite formation score of the first is lower: 5.09 for the first, 5.54 for the second.

Going from `N#CC1(c2ccc(NC(=O)c3cccnc3NCc3ccncc3)cc2)CCCC1` [Apatinib] to `O=C(Cc1ccc(-c2ccc(OCCN3CCOCC3)cc2)cn1)NCc1ccccc1`, the neurite formation score falls from 4.08 to -0.243.

Going from `CN1CCN(c2nc(C3=C(c4c[nH]c5ccccc45)C(=O)NC3=O)c3ccccc3n2)CC1` [Sotrastaurin (AEB071)] to `O=C1NC(=O)C(c2ccccc2[N+](=O)[O-])=C1Nc1ccc(O)c(Cl)c1`, the neurite formation score rises from 4.92 to 5.21.

Compared with `CSc1cccc(Nc2ncc3cc(-c4c(Cl)cccc4Cl)c(=O)n(C)c3n2)c1`, `COc1cc(Nc2ncc3c(n2)-c2ccc(Cl)cc2C(c2c(F)cccc2OC)=NC3)ccc1C(=O)O` [MLN8237 (Alisertib)] is higher in neurite formation score: 3.92 for the first, 4.58 for the second.

Compared with `N#Cc1cccc(-c2c[nH]c3ncnc(N4CCOCC4)c23)c1`, `Nc1ccc(C(=O)Nc2cccc(-c3nc(N4CCOCC4)c4oc5ncccc5c4n3)c2)cn1` is lower in neurite formation score: 4.75 for the first, 4.42 for the second.

Compared with `CC(C)(C#N)c1ccc(N2C(=O)OCc3cnc4ccc(-c5cnc6ccccc6c5)cc4c32)cc1`, `c1cc(-c2cnn3cc(-c4ccc(N5CCNCC5)cc4)cnc23)c2cccnc2c1` is higher in neurite formation score: 4.25 for the first, 4.75 for the second.

Compared with `CCc1cccc(CC)c1NC(=O)N1Cc2[nH]nc(NC(=O)c3ccc(N4CCN(C)CC4)cc3)c2C1`, `Cc1cnc(Nc2ccc(N3CCN(C)CC3)cc2)nc1Nc1cccc(S(=O)(=O)NC(C)(C)C)c1` is lower in neurite formation score: 5.09 for the first, 2.58 for the second.

`CN(C)c1nc2c(Br)c(Br)c(Br)c(Br)c2[nH]1` and `Cc1cc(C)c(/C=C2\C(=O)Nc3ccccc32)[nH]1` are the same in neurite formation score: 5.25 for the first, 5.25 for the second.

Compared with `Cc1nc2c(-c3cnc(N)nc3)nc(N3CCOCC3)nc2n1C(C)C`, `Cc1c(CN2CCN(C(=O)[C@H](C)O)CC2)sc2c(N3CCOCC3)nc(-c3cnc(N)nc3)nc12` is higher in neurite formation score: 4.25 for the first, 4.42 for the second.

First: Cc1[nH]c(/C=C2\C(=O)Nc3ccc(S(=O)(=O)Cc4c(Cl)cccc4Cl)cc32)c(C)c1C(=O)N1CCC[C@@H]1CN1CCCC1
Second: C[C@@H]1COCCN1c1cc(C2(S(C)(=O)=O)CC2)nc(-c2cccc3[nH]ccc23)n1
The neurite formation score of the first is higher: 5.04 for the first, 4.71 for the second.

Compared with `COc1nccc(-c2c(-c3ccc(F)cc3)ncn2C2CCC(O)CC2)n1` (stereo not given), `O=C(O)[C@]1(Cc2cccc(Nc3nccs3)n2)CC[C@@H](Oc2cccc(Cl)c2F)CC1` is lower in neurite formation score: 5.25 for the first, 3.92 for the second.

Compared with `CNc1nc(Nc2ccc(C(=O)N3CCOCC3)cc2OC)ncc1Cl`, `Cc1c(NC(=O)c2ccc(C(C)(C)C)cc2)cccc1-c1cn(C)c(=O)c(Nc2ccc(C(=O)N3CCOCC3)cc2)n1` is higher in neurite formation score: 4.58 for the first, 5.04 for the second.

Compared with `Cc1nc(-c2cn3c(n2)-c2ccc(-c4cnn(C(C)(C)C(N)=O)c4)cc2OCC3)n(C(C)C)n1`, `Cc1cc(N2CCOCC2)cc2[nH]c(-c3c(NC[C@@H](O)c4cccc(Cl)c4)cc[nH]c3=O)nc12` is lower in neurite formation score: 4.92 for the first, 4.71 for the second.

First: O=C(COc1ccc(Cl)cc1)NC1CCC(NC(=O)COc2ccc(Cl)cc2)CC1 (stereo not drawn) [ISRIB (trans-isomer)]
Second: NC(=O)Nc1cc(-c2cccc(F)c2)sc1C(=O)N[C@H]1CCCNC1
The neurite formation score of the first is higher: 4.42 for the first, 4.21 for the second.

Compared with `O=C1NC(=O)/C(=C/c2ccc3nccc(-c4ccncc4)c3c2)S1`, `O=c1sn(-c2cccc3ccccc23)c(=O)n1Cc1ccccc1` [Tideglusib] is lower in neurite formation score: 5.42 for the first, 5.08 for the second.

Compared with `S=C(NCc1ccc2c(c1)OCO2)N1CCN(c2ncnc3c2oc2ccccc23)CC1` [Amuvatinib (MP-470, HPK 56)], `C#Cc1cccc(Nc2ncnc3cc(OCCOC)c(OCCOC)cc23)c1` [Erlotinib Hydrochloride] is higher in neurite formation score: 4.92 for the first, 5.21 for the second.

Going from `O=C1NCCSc2c1sc1ccc(O)cc21` to `O=C(/C=C/c1ccc(O)c(O)c1)c1ccc(O)cc1O` [Butein], the neurite formation score falls from 4.58 to 4.38.

Compared with `CCCCCCCCCCCCCCCCCCOP(=O)([O-])OC1CC[N+](C)(C)CC1` [Perifosine], `CCC[C@H](NC(=O)/C(C#N)=C/c1cccc(Br)n1)c1ccccc1` is lower in neurite formation score: 4.88 for the first, 4.21 for the second.

Source: the supplement of paper PMC8047044
